Hit rate of the full screen: of about 340,000 compounds, about 800 (0.24%) were called active. The sample holds actives, similar compounds and a random draw of the others, so the mix is not that of the screen. Values without a mark were called inactive.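 The calls were made as follows: active = activation above the mean over all tested compounds plus 3 SD (cut at about 30% in these data); inactive = the rest.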

This assay deals with Troponin I, cardiac muscle (Homo sapiens) + Troponin T, cardiac muscle (Homo sapiens) + Troponin C, slow skeletal and cardiac muscles (Homo sapiens) (UniProt P19429+P45379+P63316). In words: calcium sensitizers of cardiac thin filaments – biochemical, IANBD-TnC fluorescence, EC20 calcium, primary screen (AID 493008).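 Also: rise in fluorescence read as greater calcium sensitivity of cardiac thin filaments.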 The following applies: IANBD-labeled TnC RTF fluorescence at EC20 calcium; at 7.2 µM; stronger effect = higher value; 0% EC20 calcium, 100% full calcium.
In the case of `COc1ccc(C(=O)OCc2cc(=O)n3ccsc3n2)cc1F`, the activation is -7.02%.
With `C=CCNc1nnc(SCC(=O)N2CCCCC2)c2ccccc12` the figure was 33.8% (active).
Consider `Cc1ccc2[nH]c(=O)c(-c3nc4c(C)cccn4c3NCc3ccco3)cc2c1`, for which the activation is -3.25%.
With `COc1ccc(OC)c(NC(=O)c2ccc3c(c2)C(=O)N(c2ccc(OC(C)=O)cc2)C3=O)c1` the figure was 1.02%.
With `COc1ccc(CNCCCO)cc1OC`, the activation was 2.52%.
Take `CN(C)c1ccc(C=C2C(=O)OC3(CCCC3)OC2=O)cc1`: the activation was -3.77%.
With `Oc1ccc2ccc3cccc[n+]3c2c1`, the activation was 720% (active).
With `COc1ccc(/C=C/C(=O)OCC(=O)NC2CCCCCC2)cc1OC` the figure was -4.52%.
With `N#C/C=C(/c1ccc(F)cc1)N1CCOCC1`, the activation was 0.45%.
With `O=C(NNC1CC(=O)N(c2cccc(Cl)c2)C1=O)c1cccnc1` (configuration not stated) the figure was 3.38%; with `C=CCC(C(=O)c1ccccc1)[N+](C)(C)CC=C` (configuration not stated), -2.42%; with `Cc1ccccc1-n1c(C)cc(/C=C2\NC(=O)NC2=O)c1C`, -2.97%.
With `COC(=O)Cc1c(-c2[nH]c3ccccc3c2CC(=O)OC)[nH]c2ccccc12`, the activation is 0.63%.
With `CCOC(=O)c1cc2n(c1N)-c1ccccc1C2=O` the figure was 40.9% (active).
As to `CC1CCCCC12NC(=O)N(CC(=O)OCc1c(F)cccc1Cl)C2=O` (configuration not stated), the activation is -6.16%.
With `CCC1CCCCN1C(=O)Nc1cccc(NC(=O)N2CCCCC2CC)c1` (configuration not stated) the figure was -3.65%.
With `CN(C)c1ccc(/C=C2\NC(=S)N(Cc3ccccc3)C2=O)cc1` the figure was 66% (active).
For the molecule `O=C(CCS(=O)(=O)Cc1ccccc1F)NCCCN1CCCCC1`, the activation is 5.59%.
As for `C=CC[C@H](CC(=O)NCCO)C(=O)N[C@@H](COC(=O)[C@@H](CC=C)Cc1ccc(F)cc1)Cc1c[nH]c2ccccc12`, the activation is 2.33%.
With `CCN1/C(=C\c2ccc3ccccc3[n+]2CC)Sc2cc(C)ccc21`, the activation is 38.1% (active).
`CCCNCc1cc(OCC)c(OCC(=O)Nc2ccccc2)cc1Br`: the activation is 4.49%.
`O=C(NC1=CC(=O)c2ccccc2C1=O)c1ccccc1`: the activation was -2.47%.
On to `CCOc1cc(C=NNC(=O)CCCC(=O)NN=Cc2ccc(O)c(OCC)c2)ccc1O`, for which the activation is 3.71%.
With `O=C(NC(=S)N1CCc2ccccc21)c1ccco1` the figure was -3.2%.
With `CCN1CCN(c2ccc(S(=O)(=O)N3CCCCC3)cc2NC(=O)c2cccc(NC(C)=O)c2)CC1` the figure was -0.39%.
`CN(CCc1ccccc1)C(=O)c1cccc(NC(=O)Cc2cccc(NC(=O)C3CCCN(C(=O)CCc4ccccc4)C3)c2)c1` (configuration not stated): the activation was -0.28%.
With `Cc1[nH]c(N)nc(=S)c1CCCNc1ccccc1` the figure was -2.1%; with `CCOc1nc(OCC)nc(-n2cc(-c3ccccc3)nn2)n1`, -0.01%.
With `CC1CCCN(CC(O)COc2ccc3c(c2)OCO3)C1` (configuration not stated) the figure was -0.7%; with `CC(C)OC(=O)C(C#N)c1nc2ccccc2nc1N1CCN(Cc2ccccc2)CC1` (configuration not stated), -2.43%; with `CCN1CC=C2C(C#N)=C(N)C(C#N)(C#N)[C@H](c3ccoc3)[C@H]2C1`, 62% (active).
With `COCCCNC(=O)C1CCN(c2ccc(N3CCOCC3)nn2)CC1` the figure was 1.09%.
Consider `COc1cc(C(=O)N2C(=O)c3cccc(N)c3C2=O)cc(OC)c1OC`, for which the activation was -5.72%.
With `COc1ccc(NC(C(=O)Nc2cccc(C(C)=O)c2)c2ccccc2)cc1` (configuration not stated) the figure was 2.77%; with `CC1(C)CN(c2ccc(-c3ccnc4ncnn34)cc2)C1=O`, 2.76%.
With `CCCC1OC23CCCCC2C(C#N)(C#N)C1(C#N)C(=N)O3` (configuration not stated) the figure was 35% (active).
With `CN(O)C(=S)c1ccccc1` the figure was -1.46%; with `Cn1c(=O)c(=O)n(C)c2cc(S(=O)(=O)NCCN3CCN(c4ccccc4F)CC3)ccc21`, -1%.
`Cc1ccc(/C=C2/SC(=S)N(CCC(=O)NCCCN3CCOCC3)C2=O)cc1`: the activation is 2.69%.
With `O=C(NC(=O)N1CCOCC1)c1ccccc1` the figure was -4.59%; with `O=c1ccc(S(=O)(=O)N2CCCC2)cn1Cc1nc(-c2ccccc2)no1`, -2.09%; with `O=C(CCC(=O)N1CCCC1)Nc1ccc([N+](=O)[O-])cc1`, -1.36%.
With `CC(C)CC(CCc1ccccc1)OS(N)(=O)=O` (configuration not stated) the figure was -4.63%; with `Nc1c(C(=O)c2cccs2)sc2nsc(SCCN3CCCCC3)c12`, 30.6% (active); with `CC(C)(C)c1ccc(/C=C/C(=O)NC2CCS(=O)(=O)C2)cc1` (configuration not stated), 8.91%.
`Cc1nn(-c2ncccn2)c2c1C(=O)CC(C)(C)C2Br` (configuration not stated): the activation was 1.48%.
As to `Cc1ccc(CNC(=O)c2ccc3c(c2)S(=O)(=O)c2ccccc2C3=O)cc1`, the activation is -0.11%.
With `N#C/C(=C/c1ccc(N2CCOCC2)o1)C(=O)N1CCOCC1` the figure was 64.8% (active); with `COc1ccc(N(C(=O)CNC(=O)c2ccco2)C(C(=O)NCC2CCCO2)c2ccccc2)cc1Cl` (configuration not stated), -5.45%.
For the molecule `O=C(COC(=O)c1ccncc1)Nc1ccc2c(c1)OCO2`, the activation is -5.52%.
Turning to `Nc1nc(SCC(=O)N2CCN(S(=O)(=O)c3ccc(Cl)cc3)CC2)n[nH]1`, the activation was 11.6%.
Take `Cc1ccccc1NC(=O)CCNS(=O)(=O)c1ccc2[nH]c(=O)oc2c1`: the activation is -6.99%.
With `S=C(Nc1ccccc1)Nc1ccc2ccccc2c1` the figure was -10.4%; with `O=C(NCCc1c[nH]c2ccccc12)C1CCN(Cc2ccc(Br)cc2)CC1`, -15.1%.
With `O=C(N1CCOCC1)N1CCOCC1` the figure was 0.83%; with `CCCNC(=O)C(=O)Nc1cc2c3c(c1)CCC(=O)N3CCC2`, -3.33%; with `Cc1ccc(-c2nn(-c3ccccc3)cc2/C=C2\SC(=S)N(CCCCCC(=O)O)C2=O)o1`, 48.1% (active).
With `COc1ccc(N2CCN(S(=O)(=O)c3ccc4c(c3)NC(=O)C(C)C(=O)N4)CC2)cc1` (configuration not stated) the figure was -1.46%; with `C=CCOc1ccc(/C=C2\SC(=S)N(CCC(=O)O)C2=O)cc1`, 1.79%; with `Oc1ccc(-c2nc3ccccc3nc2-c2ccc(O)cc2O)c(O)c1`, 2.23%.
In the case of `C[n+]1ccc(/C=C/c2c[nH]c3ccccc23)cc1`, the activation was 154% (active).
With `COc1ccc(C(=O)Nc2ccc(-n3nncc3C(C)(C)C)cc2)cc1` the figure was -5.43%; with `CC1CCN(C(=O)Cn2nnnc2CN2CCOCC2)CC1`, -3.91%; with `CCOc1ccc(C2c3[nH]c4ccccc4c3CCN2Cc2cccn2-c2ncccn2)cc1` (configuration not stated), 1.17%.
With `CCOc1cc(-c2cc(-c3ccc(NC(C)=O)cc3)nc(N)c2C#N)ccc1O` the figure was -2.6%; with `CN1CCNC(=O)C1CC(=O)NCCC1=CCCCC1` (configuration not stated), 9.88%.
Turning to `O=C(NCc1ccccc1CN1CCCC1)c1cccc(S(=O)(=O)Nc2ccc(F)cc2)c1`, the activation was -1.12%.
`CCOC(=O)CC(NC(=O)C1c2ccccc2Oc2ccccc21)c1ccc(C)cc1` (configuration not stated): the activation is 4.5%.
For the molecule `CCCC(C)C(=O)Nc1ccc(NC(C)=O)cc1` (configuration not stated), the activation was -2.2%.
For `CCOC(=O)C1=C(C)NC2=C(C(=O)CC(C)(C)C2)C1c1ccsc1` (configuration not stated), the activation was 8.26%.
In the case of `O=C(NC1CCCC1)C(c1ccco1)N(C(=O)c1csnn1)c1ccccc1` (configuration not stated), the activation was -5.15%.
With `CCc1ccc(CN(C)C(=O)CCc2nnc(-c3ccc(-c4ccccc4)cc3)o2)nc1` the figure was -1.69%.
With `N#C/C(=C\c1ccc(N2CCOCC2)o1)C(=O)N1CCOCC1` the figure was 114% (active).
With `CCCN(CCC)S(=O)(=O)c1ccc(C(=O)N2CC3CCC(CC3)C2)cc1` the figure was -0.05%; with `CC1CCCC(C)N1C(=O)CN1CCN(c2nc(-c3ccc(F)cc3)cs2)CC1` (configuration not stated), -5.89%; with `O=C1c2cccc3c([N+](=O)[O-])ccc(c23)C(=O)N1CC1CCCO1` (configuration not stated), 9.63%.
Consider `CCCCNC(=O)C(C)N(CCN(C)C)C(=O)CCCCCN1C(=O)NC(c2ccc(Cl)cc2)C(C(=O)OCc2ccccc2)=C1C` (configuration not stated), for which the activation is -4%.
With `O=C(/C=C/c1ccc2c(c1)OCCO2)c1ccc(O)cc1` the figure was -0.07%.
With `CCCC(O)(CCC)C(=O)NN(C(=O)CCl)c1cccc(C)c1` the figure was -2.77%.
`Cc1ccc(CN2CCN(Cc3ccc4ncccc4c3)CC2CCO)cc1` (configuration not stated): the activation was 0.85%.
With `Cc1ccc(-c2noc(C3CCCN(C(=O)c4cccc(Cl)c4)C3)n2)o1` (configuration not stated) the figure was -2.07%; with `COc1ccc(C23NCCN2C(=O)c2ccccc23)cc1` (configuration not stated), -1.61%; with `CCCCC(CC)CNCc1cccn1CCN1CCOCC1` (configuration not stated), -0.42%.
With `Cc1ccc(CS(=O)(=O)CCC(=O)NC2CC2)cc1` the figure was -1.46%.
Consider `Cc1ccc2oc(=O)ccc2c1`, for which the activation is -3.77%.
With `Cc1ccc(S(=O)(=O)n2cccc2CO)cc1` the figure was 3.89%; with `Cc1ccccc1OCCC(=O)OCC(=O)NC(C)c1ccccc1` (configuration not stated), 1.21%; with `Cc1cccc2cc3c(N)c(C(=O)N4CCCc5ccccc54)sc3nc12`, 44.8% (active).
Turning to `N#C/C(=C\C1=C(N2CCOCC2)C(=C\c2ccccc2)/CC1)C(=O)Nc1ccccc1F`, the activation was 11.9%.
As to `CCN(CC)CCn1c2ccc(Cl)cc2c2nc(C)sc21`, the activation was 1.89%.
With `COc1ccccc1C(=O)Nc1nc2nc(-c3ccccc3)cc(=O)n2[nH]1` the figure was 5.39%; with `C[C@H](NC(=O)c1ccccc1Cl)C(=O)OCCOc1cccc(Cl)c1`, 1.17%.

The record behind these values is PubChem BioAssay AID493008 (The Scripps Research Institute Molecular Screening Center, 2010).
